Drawing on the supplement of paper PMC10681739, this text covers ETS1 binding intensity for 40 sequences.

This assay has as its target T1, ETS1 (UniProt P14921).
T1 sequence: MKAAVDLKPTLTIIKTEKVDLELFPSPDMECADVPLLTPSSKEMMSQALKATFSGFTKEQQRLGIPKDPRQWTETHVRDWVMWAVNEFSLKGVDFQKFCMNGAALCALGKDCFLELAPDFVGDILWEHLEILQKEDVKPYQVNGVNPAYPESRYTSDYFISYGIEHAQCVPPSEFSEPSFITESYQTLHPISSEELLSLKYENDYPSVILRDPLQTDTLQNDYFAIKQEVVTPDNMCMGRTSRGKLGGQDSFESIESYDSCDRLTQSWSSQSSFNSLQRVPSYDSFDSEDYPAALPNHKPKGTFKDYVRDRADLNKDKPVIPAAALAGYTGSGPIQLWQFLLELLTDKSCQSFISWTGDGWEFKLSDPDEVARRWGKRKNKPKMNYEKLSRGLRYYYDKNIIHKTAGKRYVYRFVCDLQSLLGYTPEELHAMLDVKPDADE
Put plainly: ETS1 binding intensity (PBM fluorescence), ETS1 alone (arbitrary fluorescence units); higher = stronger binding. The conditions noted are these: ETS1 concentration 1 nM; RUNX1 concentration 0 nM.
The sequence AGTTTCTCAGCTTCCTGTGTGGTTTTCTTGATCTGC came in with an ETS1 binding intensity of 1480.
Consider CCAACACAGGAAATAATTTGAAACCACAATCAGAAA, for which the ETS1 binding intensity was found to be 1270.
For the sequence GAGCATAGCCTAGCAGGATGTGGTTAAATACATTTG, the ETS1 binding intensity was found to be 3320.
With GGACCCAGCAGAGGATGTGGTTACAGGGCCATGATA the figure was 720; with AAGACAACATCCTGCCGGCACAGCCTGCGGGTTACT, 576; with GCAGCATTTCCTGACTTCTTCGCCCCTGTGGTTGCA, 440.
On to TGAGAAAACAGGAAGCGCCCAGTCACCACAGAAAGC, for which the ETS1 binding intensity stood at 2910.
GTGTGGAAGGAGGAAGCGAGAATGTGGTTACTTAGG: the ETS1 binding intensity came to 718.
ACTGCACGGCTGGGAGGATGTGGTCACACACGCCAC came in with an ETS1 binding intensity of 1380.
With GACCAATGTAAACAAGGATGTGGGTTCTCCGGCCAC the figure was 784; with AGACGGGACCGGAAGCCGGGCCGCAGGCGGCCGGGC, 5400.
With TCCTCCGTTTCCGTAGTTCCGAGTTGCGGTTTCTCC the figure was 487; with TTAAGGAGCTTCCGGGGCCGCGGGTAGAGGCGGGTG, 629; with ATGGGGAACGGGAAATACGGCGGGAACCACAATCGC, 734.
Then CCAGTACCCCACTTCCTGACCAAACCACAAAGGTCA, with 635.
The sequence TATGGGGCCGGAAGCCATTCACCACAAACACTGTGT displayed an ETS1 binding intensity of 2430.
Sequence CTGCTGGCGTTCCCGGATGTGCGGTGGCGGTGCTAC displayed an ETS1 binding intensity of 4900.
GCGAGACGCGGAAGAGGCTTGCGGTTGACCAAAGAA displayed an ETS1 binding intensity of 407.
With GATACCCAGCCAGCGGAAGTGCGGTTAACTGCCCGA the figure was 4460.
For CCTGGGCAAGGCCGGATGCCTGTGGCTTCCAGGCTG, the ETS1 binding intensity amounted to 2880.
Then CTGGTTTCATTTCCGGGTGCGGCTTCTGTCATAAAG, with 1900.
With GCACCCGGCACTACTTCCCGACCCGCATCCCCCGCC the figure was 689; with ATGAACCACTTCCTGTGTGTTCCCACAGAGGTCAGG, 2670; with TTGCACACGTGGGCGGGAAGTGGTTAAGCGGCCTCA, 1020.
Then TCATTTCCTCTGGTGTTATTGTGTTGTGGTTTTAAG, with 417.
GCAGAAGAGGAAATGGTTTGCCTGTGCGGTGGGGGA: the ETS1 binding intensity came out at 1370.
Turning to GTTGAGTAGTGACAGGAAGTGACCGCAAGGGGGCGC, the ETS1 binding intensity is 10700.
Then AATCCAACACTTCCTCCTCCACCGCAGAAAGGCAAC, with 518; and CGGAGGCGGCCGGAAGTAGCGCTGCGGTTGGCAGCT, with 16800.
As for TGATAAAACACAGGATGTGGTAAGGGAGCTGGCCAA, the ETS1 binding intensity is 3350.
With CCAAAATTGCCACGGAAACCACATCTTTCAGGCGAG the figure was 486; with CTGAGTGAGACAGGATGTGGGCAGACCTCTAACACA, 5110.
Then GCCCCCGGAAGCTGTCGCCCCGTGCGGTGTGTGCTG, with 1600.
AGCCTTAATTACCCGGAAGTGCGGTCCCAGGGACTT: the ETS1 binding intensity turned out to be 8970.
With GCGGGAAAAGGGAAGTTTGCGGGAGGTCAAATCCAC the figure was 563; with TACGTCACTTCCGGGCCGCCGTCCTGCGGGCAAGGG, 2570.
For AGCTAGACTACAGGAGGAAACCACAGCCTAAACCAG, the ETS1 binding intensity was 541.
The sequence TTCAGAAAAAAAGGAAGTGGTAAATTCTTGCTGATT gave an ETS1 binding intensity of 1890.
With TGCAGTCGTGAAAAAGGAAGTGGTTAAAGTGGATAC the figure was 2880; with CAGGGCACCTCCTACTTCCCCCCGCAGATAACTACC, 875.
